# Test results from PubChem BioAssay (Tox21).
# Results filed as inconclusive are left out. Unmarked numbers belong to inactive results. Activity calls are given as the source filed them. Calls follow the shape of the dose curve; as a rule, active = well fitted cell-killing curve with a large enough effect in the repeat runs (not every such curve was filed as active); inconclusive = weak or mixed curves, or effect the other way; inactive = no such curve, though single readings can be large or run the other way.
# Assay: qHTS assay to identify small molecule antagonists of the estrogen related receptor signaling pathway with the pleiotropic PPARgamma coactivator (PGC) from Tox21 10K library - cell viability counter screen (AID 1224840); also: nearly all actives have a fitted effect of over 40% in size
# Conditions: PGC/ERR reporter cells viability, CellTiter-Fluor, 17.5 h; series mostly up to 92.4 µM; viability change, negative = cytotoxic: at the top concentration
# Method in brief: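 PGC/ERR cells (2,000/well) plated 6 h, then compound-treated for 17.5 h at 37 C. Viability measured by CellTiter-Fluor fluorescence after 30 min at 37 C, multiplexed with the pathway assay.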
# % is scaled to controls: 0 for no effect and ±100 for the full control effect; potency is read from the fitted curve at half-maximal effect.
SMILES,"viability change, negative = cytotoxic",Potency
NNC(=O)c1ccccc1,2.86%,–
Fc1cccc(Cl)c1CCl,3.8%,–
OC(c1ccc(Cl)cc1)(c1ccc(Cl)cc1)C(Cl)(Cl)Cl,-1.16%,–
N#CC(Cl)Cl,-11.8%,–
c1ccc2c(c1)[nH]c1cnccc12,5.52%,–
Cc1ccc(OP(=O)(Oc2ccccc2)Oc2ccccc2)cc1,-6.27%,–
FC(F)(F)c1cccc(C2=CCN(CCc3ccc4ccccc4c3)CC2)c1,-7.67% [at 42.5 µM],–
BrC(Br)Br,-0.077%,–
Cc1cc(C(F)(C(F)(F)F)C(F)(F)F)ccc1NC(=O)c1cccc(I)c1C(=O)NC(C)(C)CS(C)(=O)=O,-7.11% [at 42.5 µM],–
O=[N+]([O-])c1c2ccccc2cc2ccccc12,-1.38%,–
CCCN(CCC)CCc1c[nH]c2ccccc12,-15.3%,–
CC(C)OS(C)(=O)=O,13.6%,–
N#CNC#N,2.23%,–
CCOCn1c(-c2ccc(Cl)cc2)c(C#N)c(Br)c1C(F)(F)F,–,5.45 µM (active)
